# From PubChem BioAssay
# This is a sample that favours compounds with a hit; in the whole collection about 18% have one here.
# LDHA inh – qHTS assay for inhibitors of human lactate dehydrogenase | activity change, % (values are at about 110 or 230 µM) | purified LDHA, NADH/diaphorase-resazurin fluorescence; hits give low values | AID 1347041, 2019 | actives 0.15% (n = 480,000) | L-lactate dehydrogenase A chain (Homo sapiens), P00338; in the data active means activity change below about -30%; inconclusive means mostly about -25% to -30%;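 further: plate controls were DMSO wells for no effect and wells without enzyme for full effect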
#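 Enzyme activity of human lactate dehydrogenase 5 (2 nM; 0.06 mM NADH, 0.2 mM pyruvate, 5 min, RT) is measured via a resazurin/diaphorase fluorescence readout of residual NADH.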
# IL-1B inflam inh – qHTS for Inhibitors of Inflammasome Signaling: IL-1-beta AlphaLISA Primary Screen. THP-1 LPS/ATP IL-1B secretion, AlphaLISA, 16 h; hits give low values. activity change, % at 57.5 µM. AID 743279, 2014. actives 4.7% (n = 360,000); in the data active means activity change below about -50%; inconclusive means mostly about -30% to -49%
#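 Secreted IL-1B measured by AlphaLISA bead assay after 16 h compound exposure of THP-1 cells; compounds (final up to 57.5 uM) added 1 h before LPS (250 ng/mL) and ATP (1.25 mM) stimulation; lower signal means less secretion.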
# TDP1 cell noCPT – qHTS for Inhibitors of human tyrosyl-DNA phosphodiesterase 1 (TDP1): qHTS in cells in absence of CPT. AID 686978, 2013. actives 15% (n = 420,000). Potency, µM (doses to about 46.2 µM), inactives show at the highest dose activity change, negative = growth inhibition, hits mostly inhibitors. DT40 Tdp1-/- hTDP1 cells, no CPT, ATP luminescence, 48 h; further: potency means the concentration at half of the fitted maximal effect; nearly all actives have a fitted effect of over 55% in size
#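 No-CPT arm: Tdp1-/-;hTDP1 DT40 cells (400/well) plus compounds, incubated ≥48 hr at 37 °C. Readout CellTiter-Glo luminescence.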
# RORgamma inh – qHTS for inhibitors of ROR gamma transcriptional activity; AID 2551, 2010; Potency, µM (top dose mostly 53.6 µM), without a hit: at the top dose activity change, negative = inhibition, usual class: inhibitors; Nuclear receptor ROR-gamma (Mus musculus), P51450; Drosophila S2 Gal4-RORgamma UAS-luciferase reporter, 20 h; actives 5.4% (n = 310,000); further: potency means the concentration at half of the fitted maximal effect; nearly all actives have a fitted effect of over 60% in size
# Target sequence (P51450 whole entry, looked up, the tested form may be a part): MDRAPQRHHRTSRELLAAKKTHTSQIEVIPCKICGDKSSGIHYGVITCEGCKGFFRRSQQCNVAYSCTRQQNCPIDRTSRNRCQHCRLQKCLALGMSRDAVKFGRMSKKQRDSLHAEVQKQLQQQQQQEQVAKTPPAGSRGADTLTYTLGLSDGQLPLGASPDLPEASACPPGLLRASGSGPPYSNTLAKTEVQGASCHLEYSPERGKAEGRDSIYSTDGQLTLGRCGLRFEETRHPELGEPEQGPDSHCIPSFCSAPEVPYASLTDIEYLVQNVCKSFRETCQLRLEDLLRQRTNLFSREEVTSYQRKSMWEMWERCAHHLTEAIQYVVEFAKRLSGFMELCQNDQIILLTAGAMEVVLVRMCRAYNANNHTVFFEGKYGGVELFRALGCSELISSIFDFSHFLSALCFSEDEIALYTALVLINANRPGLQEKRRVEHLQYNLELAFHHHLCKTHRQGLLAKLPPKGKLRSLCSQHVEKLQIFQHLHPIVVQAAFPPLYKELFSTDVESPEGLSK
#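 Luciferase reporter read in Schneider cells carrying Gal4-RORγ (mouse) and UAS-Photinus luciferase; cells given compound 1 h before 700 uM copper sulfate induction, then incubated 20 h at ambient temperature.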
# Gal4-VP16 FLuc – VP16 counterscreen qHTS for inhibitors of ROR gamma transcriptional activity; Drosophila S2 Gal4-VP16 UAS-luciferase, luminescence, 20 h; Potency, µM (series often up to 53.6 µM), without a hit: top-dose activity, negative = inhibition, actives largely listed as inhibitors; actives 3.5% (n = 310,000); AID 2546, 2010;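 further: Gal4-VP16 expression switched on by copper sulfate through the metallothionein promoter; potency means the concentration at half of the fitted maximal effect; nearly all actives have a fitted effect of over 50% in size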
# TDP1 cell CPT – qHTS for Inhibitors of human tyrosyl-DNA phosphodiesterase 1 (TDP1): qHTS in cells in presence of CPT. actives 12% (n = 420,000). Potency, µM (titrated, usually from 46.2 µM), inactives show top-dose activity change, negative = growth inhibition, most hits filed as inhibitors. AID 686979, 2013. chicken DT40 Tdp1-/-;hTDP1 cells + 20 nM CPT, ATP luminescence, 48 h; further: potency means the concentration at half of the fitted maximal effect; nearly all actives have a fitted effect of over 55% in size
#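 Cell growth measured by CellTiter-Glo luminescence after a minimum 48 h, 37 C compound exposure with 20 nM CPT in Tdp1-knockout DT40 cells stably expressing hTDP1, seeded 400/well; qHTS titration format.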
# * marks the source's active call; other numbers are inactive results; ? = inconclusive; nt = not tested or not shown; ! = not active in a repeat; [ ] = remark or other dose. Unless noted, the call rests on the fitted dose curve; in most records, active means well fitted curve in the direction sought with a large enough effect; inconclusive means small, poorly fitted or top-dose-only effect, or another doubt; inactive means no such curve, though single readings can be large; an effect the other way counts as inactive or inconclusive. Unless noted, on the % scale 0 is the no-effect control and ±100 the full control effect.
SMILES,LDHA inh,IL-1B inflam inh,TDP1 cell noCPT,RORgamma inh,Gal4-VP16 FLuc,TDP1 cell CPT
CCS(=O)(=O)c1ncc(Cl)c(C(=O)N(Cc2ccccc2)c2ccc(OC)cc2)n1,-6.8,nt,0.651µM*,nt,nt,1.03µM*
O=C(NC1CC1)C(NCc1ccc(C(F)(F)F)cc1)c1ccccc1 (stereo unspecified),7.3,nt,nt,nt,nt,nt
CC1=CCCC(C)(C)C1/C=C/C(C)=N/NC(=O)c1ccncc1 (stereo unspecified),4.9,82.1,?,2.82µM*,?,?
CNC(=O)c1[nH]cnc1C(=O)Nc1ccc(F)cc1,-4.0,-15.4,3.0%,12.6µM*,?,0.7%
O=C(c1cccs1)N1CCCC(c2nc3c(nnn3Cc3ccccc3)c(=O)[nH]2)C1 (stereo unspecified),-4.0,-11.9,10.7%,9.6%,-0.7%,?
Cc1ccc(OCCN2CCC(CO)CC2)cc1,-8.5,nt,nt,nt,nt,nt
O=C(Oc1ccccc1)c1cccc2cccc(C(=O)Oc3ccccc3)c12,-0.7,13.1,20.6µM*,29.0%,-8.3%,?
FC(F)(F)c1cccc(-c2nc3nc(Cl)c(Cl)nc3[nH]2)c1,-6.2,-17.9,2.06µM*,10µM*,5.62µM*,7.31µM*
CN(CC(=O)NCCc1ccc(S(N)(=O)=O)cc1)CC(=O)Nc1ccc(Cl)c(C(F)(F)F)c1,-2.3,?,13µM*,nt,nt,13µM*
CCC(=O)N1N=C(c2cc(Cl)ccc2Cl)CC1c1ccc2nccnc2c1 (stereo unspecified),0.0,nt,nt,nt,nt,nt
O=C(CN1C(=O)CSc2ccccc21)NO,0.1,nt,nt,nt,nt,nt
O=[N+]([O-])c1cc(-c2nc(-c3ccccc3)no2)ccc1NCC1CCCO1 (stereo unspecified),-4.1,nt,?,nt,nt,?
NC(=S)N/N=C1\c2ccccc2-c2c(C(=O)O)cccc21,-2.9,5.1,-8.6%,1.5%,0.3%,-7.7%
CC(C)(C)c1ccc(C(=O)Nc2c(F)cccc2F)cc1,8.3,nt,nt,nt,nt,nt
CCN(CC)CCNC(=O)c1cc(-c2cccnc2)nc2ccc(S(=O)(=O)N3CCC(C)CC3)cc12,-1.1,-98.8*,?,-1.8%,-2.0%,?
CC(=O)C1=C(O)C(=O)N(c2ccccn2)C1c1ccccc1[N+](=O)[O-] (stereo unspecified),5.7,42.8,16.4µM*,-36.4%,-10.5%,?
CCOc1c(Br)cc(CNc2ccc(N3CCN(C(C)=O)CC3)cc2)cc1OC,2.4,?,?,-18.1%,?,16.4µM*
CCn1c(=O)c(C(=O)CN2CCN(S(=O)(=O)c3cc(C)ccc3C)CC2)c(N)n(Cc2ccccc2)c1=O,0.0,0.0,16.4µM*,?,-5.5%,10.3µM*
COc1ccc(C)cc1NC(=O)Cn1nc(C(N)=O)c2ccccc2c1=O,-5.0,nt,nt,nt,nt,nt
CCOC(=O)c1c(-c2ccccc2)oc2ccc(O)c(CN3CCOCC3)c12,1.4,0.0,23.1µM*,32.8%,-17.4%,23.1µM*
O=C(O)C(c1c[nH]c2cc(OCc3ccccc3)ccc12)N1CCN(c2cccc(Cl)c2)CC1 (stereo unspecified),1.0,nt,nt,nt,nt,nt
Cc1ccc(NCC(=O)Nc2cc(C(F)(F)F)ccc2-n2cncn2)c(F)c1,8.4,nt,nt,nt,nt,nt
O=C(CCS(=O)(=O)c1ccccc1)N(CCCN1CCOCC1)c1nc2c(F)cccc2s1,-0.4,-107.1*,2.91µM*,nt,nt,2.31µM*
CCOCCCNC(=O)/C(C#N)=C/c1cc(Br)c(O)c(Br)c1,-0.3,?,1.64µM*,92.5%,5.3%,4.11µM*
Cc1ccc(CN2C(=O)CCC2(C)c2nnnn2-c2c(C)cccc2C)cc1 (stereo unspecified),-2.4,15.1,16.4µM*,nt,nt,18.4µM*
SMILES,LDHA inh,IL-1B inflam inh,TDP1 cell noCPT,RORgamma inh,Gal4-VP16 FLuc,TDP1 cell CPT
CCn1cc(SCC(=O)N2CCc3ccccc32)c2ccccc21,3.4,-2.0,20.6µM*,?,5.0%,?
CCOc1ccc(NS(=O)(=O)c2ccc(C(=O)N(C)CC(=O)Nc3ccc(C)cc3)cc2)cc1,-1.5,?,16.4µM*,nt,nt,?
O=C(CN1CCOCC1)Nc1nc(-c2ccc(Cl)cc2)cs1,-5.8,?,20.6µM*,21.3%,16.5%,16.4µM*
CN(C(=O)COC(=O)CCC(=O)c1ccc(Cl)cc1)c1c(N)n(Cc2ccccc2)c(=O)[nH]c1=O,-4.5,3.1,18.4µM*,nt,nt,-10.0%
CSc1cccc(Nc2nc(N)c(C(=O)c3cccc(Br)c3)s2)c1,-1.0,nt,nt,nt,nt,nt
CCCCN(CCCC)Cc1cc(=O)oc2ccc3ccccc3c12,5.1,14.7,16.4µM*,nt,nt,?
CCCCN(C)CCNC(=O)c1cc(-c2cccnc2)nc2ccc(S(=O)(=O)N3CCC(C)CC3)cc12,-1.4,-13.6,14.6µM*,4.5%,-0.9%,?
Cc1cccc(-c2nc(CSc3n[nH]c(N)n3)no2)c1,-9.9,nt,nt,nt,nt,nt
CC(=O)NC1CCCc2c1cnn2-c1ccc(C(C)(C)C)cc1 (stereo unspecified),-6.5,-4.4,?,?,-29.1%,?
O=C(Cc1ccc(Cl)cc1)NCc1coc(-c2cccs2)n1,-19.1,nt,nt,nt,nt,nt
Cc1c(C(=O)Nc2cc(F)cc(F)c2)cnn1-c1ccccc1,-3.0,-17.8,11.6µM*,0.4%[1.91 µM],-28.3%,13µM*
COc1ccc(CN2CCN(Cc3ccncc3)CC2)c(OC)c1,9.1,nt,nt,nt,nt,nt
COc1ccc(C)cc1NC(=O)CC(c1cccc(F)c1)n1cccc1 (stereo unspecified),2.0,nt,nt,nt,nt,nt
CCc1cccc(NC(=O)c2c(C)oc3nc(C)nc(N4CCCC4)c23)c1,-2.2,nt,-0.4%,nt,nt,1.7%
Cc1cccn2cc(CN3CCN(S(=O)(=O)c4cccc(C(F)(F)F)c4)CC3)nc12,-0.8,nt,nt,nt,nt,nt
CCOc1ccc(NC(=O)CCc2c(C)nc3c(-c4ccccc4)c(C)nn3c2C)cc1,-4.0,nt,?,nt,nt,-17.3%
O=C(CN1CCN(CCc2ccccc2)CC1)Nc1ccc2c(c1)CCC2,9.3,nt,nt,nt,nt,nt
